Screening data: PubChem, National Center for Advancing Translational Sciences (NCATS)
D2 PAM-1: D2 dopamine receptor (human) potentiation. P14416. HEK293 T-REx D2, calcium flux, EC20 dopamine potentiation. potentiation, % at 10 µM. actives 0.34% (n = 340,000). AID 485347;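 active means potentiation over 3 SD above the plate norm, cut at about 30% in these data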; further: 0% is about no effect
Target sequence (P14416 whole entry, looked up): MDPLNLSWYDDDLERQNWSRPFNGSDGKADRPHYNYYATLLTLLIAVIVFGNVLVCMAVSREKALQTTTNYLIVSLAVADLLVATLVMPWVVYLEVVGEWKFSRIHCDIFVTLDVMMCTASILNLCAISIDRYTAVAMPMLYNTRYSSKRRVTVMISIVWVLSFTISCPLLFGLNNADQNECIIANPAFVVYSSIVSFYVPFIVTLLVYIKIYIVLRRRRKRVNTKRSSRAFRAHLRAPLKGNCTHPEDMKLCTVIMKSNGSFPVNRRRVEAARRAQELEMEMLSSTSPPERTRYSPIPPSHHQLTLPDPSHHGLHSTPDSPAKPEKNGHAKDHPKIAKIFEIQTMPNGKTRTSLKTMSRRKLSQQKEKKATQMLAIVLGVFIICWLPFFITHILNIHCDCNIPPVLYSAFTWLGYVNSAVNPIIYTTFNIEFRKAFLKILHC
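Using a no-wash calcium dye in inducible, force-coupled HEK293 Trex cells expressing D2, we tracked fluorescence each second for 180 s after compound, then for 180 s after EC20 dopamine to detect augmented signalling.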
D2 ag-1: D2 dopamine receptor (human) agonism; HEK293 T-REx D2 cells, calcium flux agonist mode; activation, % at 2 µM; actives 0.53% (n = 340,000); AID 485358;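 active means activation over 3 SD above normal in the single-dose calcium agonist read, cut at about 30% in these data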; further: 0% is about no effect
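Agonism is scored from calcium flux in a force-coupled, inducible HEK293 cell line expressing D2, read kinetically for 180 s after compound addition against dopamine controls.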
D2 PAM-2: positive allosteric modulators of human D2 dopamine receptor | P14416 | DiscoveRx D2 beta-arrestin cells, luminescence, 90 min; 100% = 57 uM dopamine signal | potentiation, % (test concentration not listed) | actives 0.23% (n = 360,000) | AID 624464; in the data active means potentiation above about 50%; inconclusive means mostly about 30% to 49%
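PathHunter beta-arrestin assay in DiscoveRx D2 cells. Compounds were added with an EC20 of dopamine (50 nM final) for 90 min at 37 deg C. Luminescence was read 1 h after detection reagent, with 57 uM dopamine as the EC100 control.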
D2 antagonist: antagonizes the human D2 dopamine receptor. actives 2% (n = 340,000). inhibition, % at 10 µM. HEK293 TREx D2 cells, calcium flux, dopamine EC80. P14416; in the data active means inhibition above about 30%; inactive means below that, where a call was filed; further: 0% is about no effect
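Cells plated overnight at 30 C with tetracycline; no-wash calcium dye, 30–90 min RT; 10 s baseline; compound pinned; 180 s read; EC80 dopamine added; another 180 s read.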
D2 ag-2: human D2 receptor agonism in beta-arrestin assay | actives 0.084% (n = 360,000) | activation, % (test concentration not listed) | AID 624465 | DiscoveRx PathHunter D2 beta-arrestin, luminescence, 90 min; 100% = 57 uM dopamine signal | P14416; in the data active means activation above about 40%; inconclusive means between about 15% and that limit
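DiscoveRx PathHunter D2 beta-arrestin cells (2,100/well) attached overnight, then compound-stimulated 90 min at 37 C in HBSS/10 mM HEPES/0.1% Tween-20 buffer; beta-galactosidase complementation read by luminescence after 1 h at ambient temperature. Dopamine 57 uM final (EC100) as control.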
D3 arrestin ag: activates human D3 dopamine receptor beta-arrestin recruitment. shares compounds with D2 ag-1. Potency, µM (titrated, usually from 76.9 µM), without a hit: top-dose activation, actives largely listed as activators. actives 4% (n = 2,300). DiscoveRx D3 beta-arrestin cells, luminescence, 90 min;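 further: potency means the concentration at half of the fitted maximal effect; 100% = dopamine control response; nearly all actives have a fitted effect of over 70% in size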
D2 ag-3: counter-screen for D3 agonists: human D2 dopamine receptor agonism. shares compounds with D2 ag-1. DiscoveRx PathHunter D2 beta-arrestin, luminescence, 90 min; response scale: percent relative to full dopamine signal. Potency, µM (series often up to 76.9 µM), for the others: at the highest dose activation, hits mostly activators. actives 5.9% (n = 2,300). AID 720507; further: potency means the concentration at half of the fitted maximal effect; % of control where 0% means no effect; nearly all actives have a fitted effect of over 70% in size
* = called active by the depositor; u = inconclusive; x = no result shown. Shown are actives, neighbours in structure and some others; about 2.4% of the full set was active somewhere. Unless noted, the call rests on the fitted dose curve; in most records, active means well fitted activation curve with a large enough effect; inconclusive means small, poorly fitted or top-dose-only effect; inactive means flat fitted curve, though single readings scatter.

SMILES	D2 PAM-1	D2 ag-1	D2 PAM-2	D2 antagonist	D2 ag-2	D3 arrestin ag	D2 ag-3
O=C(CSc1nnc(-c2ccccc2)n1-c1ccc(Cl)cc1)N/N=C/c1ccccc1C(=O)O	-6.0	-1.0	7.2	6.2	2.1	x	x
CCCN1CNC(=S)N(c2ccc(C(=O)OCC)cc2)C1	-3.6	-0.3	3.4	-1.1	-2.7	x	x
O=C(Cn1cncn1)N/N=C/c1cc([N+](=O)[O-])ccc1O	-9.9	-0.1	-24.1	51.9*	-10.2	2.5%	-14.5%
COCCN=c1scc(-c2cccs2)n1/N=C/c1ccc(O)c(O)c1O	-19.6	78.4*	75.7*	73.3*	93.7*	25.1µM*	7.08µM*
O=C1Cc2ccccc2C(c2ccc(Cl)cc2)N1 (centres undefined)	3.8	0.3	-2.9	0.2	-2.1	x	x
O=C(Cn1cnc2ccccc2c1=O)NCC(=O)N1CCN(Cc2ccc3c(c2)OCO3)CC1	-16.6	47.7*	17.5	-19.3	-2.7	-1.5%	10.2%
Cc1ccc(C(=O)c2cn(Cc3ccccc3C)c3nc(C)ccc3c2=O)cc1	-0.1	0.0	x	x	x	x	x
CCCCCCN1C[C@H](n2cc(C3CC3)nn2)[C@@H](O)C[C@@H]1c1ccccc1	x	x	-2.2	x	1.4	x	x
CC(C)OC(=O)C(CC(=O)O)NCc1ccccc1 (centres undefined)	4.1	-0.6	-1.7	68.2*	-0.8	-8.1%	-3.9%
COC(=O)CCN(C(=O)C1C2CC3CC(C2)CC1C3)c1ccccn1 (centres undefined)	-6.8	40.6*	0.0	14.2	u	0.9%	u
O=C(O)/C=C/C(=O)NCCCc1ccccc1	6.4	0.0	-2.6	14.5	-2.5	-2.9%	-4.4%
CN(Cc1ccc(Cl)cc1)C(=O)c1ccccc1SCC(=O)N1CCCC1	-1.0	x	-26.0	x	-9.9	-1.8%	-2.0%
Cn1c(SCc2ccccc2Cl)nc2c([nH]c3ccccc32)c1=O	2.2	x	x	x	x	x	x
CCc1c(N)nc(N)nc1Nc1ccccc1C	x	x	-27.0	x	3.2	x	x
CSc1nc2ccc(NC(=O)c3ccc(=O)n(C)n3)cc2s1	-13.5	16.6	-9.1	20.4	1.4	22.2%	11.8%
Cc1cc(C(=O)NNc2ccc(F)cc2F)no1	-19.3	49.0*	-6.0	8.5	5.8	-1.7%	-1.4%
O=C(/C=C/c1ccccc1Cl)Nc1ccccc1	-13.5	-0.9	-2.8	-6.7	3.5	x	x
Nc1ccc(C(=O)N/N=C/c2cccc(Oc3ccccc3)c2)cc1	5.3	-0.8	-8.4	31.2*	-1.0	-0.2%	0.9%
CCc1cc(C(=O)NNC(=O)CCN2CCN(c3ccccc3)CC2)sc1C	-14.6	79.7*	-21.6	66.4*	3.6	u	u
O=[N+]([O-])c1ccc(Cl)c(CN2CCN(c3ncccn3)CC2)c1	-7.0	8.5	-0.3	33.2*	12.5	9.9%	13.4%
CCCNC(=O)C1(C)CCN(C(=O)COCc2ccccc2)C1 (centres undefined)	x	x	0.6	x	-4.4	x	x
COC(=O)c1ccc(-n2c(/C=C\c3cccc(Br)c3)nc3ccccc3c2=O)cc1	1.6	-0.2	x	x	x	x	x
Cc1ccc(C)c(NS(=O)(=O)c2ccc(-c3ccc(=O)[nH]n3)o2)c1	-8.6	44.4*	1.7	5.6	7.6	-0.9%	21.6%
CCOc1ccc(NC(=O)Cn2c(=O)n(CCC(=O)NCCc3ccccc3)c(=O)c3ccccc32)cc1	14.0	-1.7	x	x	x	x	x
c1ccc(OCCN2CCN(Cc3nc(-c4ccc5c(c4)OCO5)no3)CC2)cc1	-11.6	64.1*	-3.2	68.7*	5.5	u	u
SMILES	D2 PAM-1	D2 ag-1	D2 PAM-2	D2 antagonist	D2 ag-2	D3 arrestin ag	D2 ag-3
COc1cc(OC)c2c(-c3ccccc3)cc(=O)oc2c1C(CCN1CCN(c2ccccc2)CC1)c1ccc(N(C)C)cc1 (centres undefined)	x	x	-19.5	x	3.6	-6.3%	19.2%
COC1CCN(Cc2c(C(=O)N3CCN(C4CCCCC4)CC3)nc3ccccn23)CC1	-21.1	59.3*	-6.6	-7.7	-0.5	-0.3%	-6.8%
CN(C)S(=O)(=O)c1ccc(NC(=O)/C=C/c2ccccc2Cl)cc1	18.1	13.9	-12.6	13.1	u	u	15.2%
CCOc1ccc2c(c1)c(=O)c(C(=O)c1ccc(CC)cc1)cn2CC(=O)Nc1cccc(Cl)c1	8.5	-1.1	x	x	x	x	x
O=S(=O)(c1ccc(Br)cc1)c1nnn2c1nc(NCc1ccc3c(c1)OCO3)c1sccc12	4.2	0.6	x	x	x	x	x
COc1cc(NC(=O)c2ccccc2)c(OC)cc1NC(=O)CN1CCN(c2ccccn2)CC1	-28.6	1.8	u	-3.0	7.1	u	u
Cc1cccc(OCCOCCSc2ncccn2)c1	-1.3	-0.1	4.6	8.3	-1.0	x	x
Cc1ccc(S(=O)(=O)N2CCCC2CNC(=O)C(=O)NC2CC2)cc1 (centres undefined)	-10.6	34.5*	2.3	7.0	1.1	0.9%	-2.5%
COc1ccc(Br)cc1CNC(=O)C1CCCCN1S(=O)(=O)c1ccc(F)cc1 (centres undefined)	-4.2	-0.3	x	x	x	x	x
Cc1nnsc1C(=O)Nc1ccc(S(=O)(=O)N2CCCCC2)cc1	-2.4	0.7	-9.9	3.6	3.7	x	x
Cc1ccc(S(=O)(=O)NCCc2nnc3ccc(SCc4ccc(F)cc4)nn23)cc1	-3.2	-0.9	x	x	x	x	x
CCC(NC(C)C)C(O)c1ccc(O)c2[nH]c(=O)ccc12 (centres undefined)	-0.2	26.6	-5.0	-10.7	3.6	u	20.9%
Cc1cccc(Cn2c(=O)oc3ccc(C)cc32)c1	10.7	23.8	-4.0	31.5*	2.9	-7.7%	-2.5%
Cc1cc([N+](=O)[O-])nn1CC(=O)NC(C)c1ccccc1 (centres undefined)	1.1	1.2	-8.7	-21.3	-0.7	x	x
CC(=O)Nc1ccc(OCC(O)CN2CCN(c3ccc(C)c(Cl)c3)CC2)cc1 (centres undefined)	10.1	-0.1	-16.0	20.9	2.5	x	x
CC1CCCN(CCCOc2ccc(Cl)cc2Br)C1 (centres undefined)	-23.4	0.1	-39.8	-3.9	-2.8	x	x
O=C(O)C1CCCCC1C(=O)N1CC=C(c2ccccc2)CC1 (centres undefined)	-11.9	34.2*	-16.4	-1.1	u	-13.0%	6.0%
O=S(=O)(Nc1nc2ccccc2[nH]1)c1ccc2ccccc2c1	-19.3	56.5*	-5.7	0.6	0.0	-30.2%	-0.2%
